Measured values published in the supplement of paper PMC3334620.
In all, about 33,000 sequences were measured (“E-score (-0.5 to 0.5)”: median about -0.016, highest 2% from about 0.3 on). The sample as a whole holds a higher share of the highest values than the screen did.

These sequences were tested against T1, Yer184c (UniProt P39961) (assay: PBM E-score (8-mer binding enrichment) (E-score (-0.5 to 0.5)); higher = stronger / more preferred TF binding). Details: protein concentration: 100 nM; construct: GST-full length.
T1 sequence: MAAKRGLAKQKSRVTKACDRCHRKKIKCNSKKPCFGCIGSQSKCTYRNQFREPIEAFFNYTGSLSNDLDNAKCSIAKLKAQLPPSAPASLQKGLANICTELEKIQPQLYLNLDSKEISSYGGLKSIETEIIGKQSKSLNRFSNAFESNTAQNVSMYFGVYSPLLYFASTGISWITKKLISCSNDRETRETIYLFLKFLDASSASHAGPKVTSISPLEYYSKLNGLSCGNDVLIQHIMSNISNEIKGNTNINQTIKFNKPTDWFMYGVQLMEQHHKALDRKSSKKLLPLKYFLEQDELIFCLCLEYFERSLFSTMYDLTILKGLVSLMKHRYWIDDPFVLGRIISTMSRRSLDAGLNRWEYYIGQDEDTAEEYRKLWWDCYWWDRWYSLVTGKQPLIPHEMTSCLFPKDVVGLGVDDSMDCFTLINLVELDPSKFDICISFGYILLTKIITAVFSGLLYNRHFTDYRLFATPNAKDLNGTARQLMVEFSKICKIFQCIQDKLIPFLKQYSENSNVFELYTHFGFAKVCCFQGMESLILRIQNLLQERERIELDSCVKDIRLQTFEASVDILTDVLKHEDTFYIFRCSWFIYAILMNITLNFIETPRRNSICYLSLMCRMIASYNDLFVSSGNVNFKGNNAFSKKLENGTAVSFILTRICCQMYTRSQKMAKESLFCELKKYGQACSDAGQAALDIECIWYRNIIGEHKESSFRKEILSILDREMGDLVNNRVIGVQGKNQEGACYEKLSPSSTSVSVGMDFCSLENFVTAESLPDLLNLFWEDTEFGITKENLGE
Procedure: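 Universal 'all 10-mer' protein binding microarrays (Agilent AMADID 015681) probed with GST-tagged S. cerevisiae TFs (full-length or DBD) made by in vitro transcription/translation (PURExpress), about 100-200 nM. Bound TF was detected with fluorescent anti-GST. Each ungapped 8-mer (which stands for itself and its reverse complement) is scored by the PBM enrichment score (E-score), a modified Wilcoxon-Mann-Whitney statistic from -0.5 to +0.5, computed with the Universal PBM Analysis Suite. Scale: above 0.35 generally sequence-specific binding.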

Row | Sequence | PBM E-score
1 | AGGGGCTC | -0.341
2 | GTTGGACA | -0.0236
3 | CCAGCGGG | 0.134
4 | CCAGCCTA | -0.206
5 | ATATATCC | 0.318
6 | CGAGAGAG | 0.166
7 | CGCTTTTC | -0.0353
8 | ATTCCGCA | 0.139
9 | AGTTCTAT | -0.0389
10 | ATTATGGC | 0.0693
11 | GGGACCGA | 0.158
12 | GAGCACCC | -0.141
13 | TCGGGAAA | 0.309
14 | AACCGAAT | 0.199
15 | GGTTCCGA | 0.278
16 | GCCGTAGA | 0.322
17 | CAGAGCAG | -0.00548
18 | CGTCCCCC | -0.275
19 | AGCCGAGC | 0.318
20 | AAGAATTA | 0.134
21 | ACCTCCGT | 0.107
22 | GGCCGACA | 0.0888
23 | ACATTAAG | 0.132
24 | ATACTCTG | 0.006
25 | ACGGACCG | 0.193

Row | Sequence | PBM E-score
26 | CGATATTC | 0.155
27 | GAACACCC | -0.0175
28 | GGTACTAA | -0.00623
29 | AAGTTCCG | 0.307
30 | TCCGAGGA | 0.196
31 | GGCCTGGA | -0.213
32 | ATCCGAAT | 0.419
33 | AAAAATGT | 0.0248
34 | CAATTGCG | -0.0249
35 | CAAATTAA | 0.0386
36 | ACTGCCGA | 0.262
37 | CCTCAACA | 0.126
38 | CCGGATAC | 0.257
39 | AGACGGAT | 0.195
40 | GAACCGGA | 0.349
41 | AAAATTAG | 0.227
42 | CGCCCGCA | -0.0897
43 | ACGAACTA | 0.157
44 | CAGCCTTA | -0.0157
45 | CTGAGTGA | 0.24
46 | GGCCGAAC | 0.305
47 | CCCACCTA | -0.241
48 | TAAAAGTA | 0.161
49 | TAAGCCGA | 0.369
50 | GCTGTTTA | 0.141

Row | Sequence | PBM E-score
51 | TAGCAGAA | 0.0545
52 | CATTAGGG | -0.12
53 | ATTGTGAG | 0.09
54 | CAACCGCA | 0.0386
55 | CATAGCAG | -0.293
56 | CACTAGTA | -0.0824
57 | TATTCGGA | 0.356
58 | CCGGGCCA | 0.14
59 | CAAGCGCA | 0.0414
60 | ACCGGAGG | 0.144
61 | AAATTGCC | 0.168
62 | ACCGAAAA | 0.349
63 | ATTGTCCA | 0.143
64 | TCGGCTCA | 0.2
65 | ATTCTTTA | 0.0489
66 | ACGCCCGA | 0.056
67 | ATCTTCGC | -0.0164
68 | AAGCCCAA | -0.106
69 | CCGGATTC | 0.33
70 | GAAGTAGC | -0.00548
71 | CACGGCAA | 0.199
72 | CGGGAATA | 0.3
73 | ATGGAGAG | -0.0917
74 | ACGCCGGG | 0.21
75 | GACCGGAC | 0.245

Row | Sequence | PBM E-score
76 | AATTCCCA | -0.123
77 | CGGCGACC | 0.237
78 | GGTCGAAA | -0.168
79 | ACCACACG | -0.164
80 | CATTCCGA | 0.278
81 | GATTGAGC | 0.109
82 | TCGGTTCA | 0.148
83 | ACGGTAGA | -0.0773
84 | ATTGGTGG | -0.0975
85 | AACCAACG | -0.0237
86 | TCGAAGAA | -0.0488
87 | AATTGACA | 0.0558
88 | AGCGCCGA | 0.357
89 | CGGCTTAA | 0.393
90 | GTTGCCGA | 0.373
91 | AGCGGTGC | -0.168
92 | ACAGACGG | -0.11
93 | AGGAACGA | -0.141
94 | CGGAACAG | 0.338
95 | CCGGCGGC | 0.291
96 | CAGGAACC | -0.147
97 | ATTGGCCA | -0.148
98 | AAACGGAT | 0.313
99 | AGAGGGGA | -0.286
100 | CCGGTTTC | 0.244

Row | Sequence | PBM E-score
101 | AGTAACGG | 0.101
102 | GCGGCCGC | 0.261
103 | ATACTCCG | 0.321
104 | AATCGGGA | 0.0709
105 | CAGGATCG | -0.0543
106 | ACGCAATA | 0.135
107 | CGGATATA | 0.389
108 | CCGAGAAA | 0.351
109 | AATCCGGG | 0.269
110 | CATATATA | 0.28
111 | AATATCCG | 0.352
112 | AGAGCTCA | -0.142
113 | AGGATAGA | 0.0167
114 | CGGGCTTA | 0.157
115 | AGAACAAT | 0.174
116 | ATCCTTGC | -0.0624
117 | ATCCGGGG | 0.262
118 | ATACGGAT | 0.196
119 | ATCATTAA | 0.307
120 | GCGGAACA | 0.237
121 | CGGACGAC | 0.23
122 | AACATCCG | 0.381
123 | TGTTAACA | 0.111
124 | GTAACTCA | -0.0122
125 | ATTTTCCG | 0.4

Row | Sequence | PBM E-score
126 | AACAAGAA | 0.257
127 | AAGCCGCA | 0.161
128 | ATCCACTG | -0.143
129 | GTCGGATA | 0.122
130 | AAACGGAA | 0.403
131 | GCTCCGTA | 0.205
132 | AAGGAAAT | 0.107
133 | CTGGTGTA | -0.234
134 | AACCGCGT | 0.168
135 | AGTTGTAG | 0.0893
136 | CACCGAGA | -0.212
137 | CATGTGAA | -0.0476
138 | AACACCGC | -0.13
139 | CGTATAAC | 0.106
140 | CCTTCTTC | -0.19
141 | GCTCCGCA | 0.0792
142 | ATATCACC | 0.093
143 | TCGTACCA | 0.099
144 | GCGGCAAA | 0.107
145 | ACTCCGGC | 0.326
146 | AAACAATA | 0.282
147 | CATGGTAC | -0.223
148 | AACCGGCG | 0.306
149 | AGGCCGAA | 0.302
150 | CCGGCAAC | 0.293

Row | Sequence | PBM E-score
151 | CTAGAACC | -0.00303
152 | CACAAGCC | -0.0115
153 | AACCGAGA | 0.229
154 | AGAGGTGA | -0.148
155 | AAACCTGG | -0.147
156 | ATAACAAG | 0.209
157 | CGGGTTGC | 0.118
158 | GACCATAA | 0.0623
159 | GCCGAGGA | 0.335
160 | TCCCCGGA | 0.224
161 | TGGTAAAA | 0.203
162 | TCTCCGAA | 0.325
163 | CTTCCTGC | -0.314
164 | GTCTCGGA | 0.227
165 | CCCGGCCC | 0.161
166 | GCGAAATA | 0.206
167 | GACGGAAC | 0.125
168 | ATGCGGCG | 0.0251
169 | ACCTCACT | -0.0518
170 | CGGAAGCC | 0.211
171 | CGGTCTCA | 0.0469
172 | AGTATAAA | 0.365
173 | GACAGTAC | 0.135
174 | AGGCCTAA | 0.0613
175 | ATTCGCCG | 0.334

Row | Sequence | PBM E-score
176 | CTAATAAA | 0.0623
177 | TGTTTCAA | 0.153
178 | ATATATTC | 0.319
179 | AGTATATG | 0.0296
180 | AAACCCGA | 0.215
181 | TAATCATA | 0.157
182 | AGCTGCCC | 0.034
183 | CCGGACAG | 0.324
184 | TAAATTTA | 0.311
185 | CTCACAAG | -0.177
186 | ATGGAATA | 0.127
187 | ATAAATTA | 0.316
188 | CGGACCAC | 0.244
189 | GCCGGCCA | 0.348
190 | TCGGCGAA | 0.294
191 | AAATATGC | 0.0299
192 | CTCGGAGA | 0.252
193 | CACTCCGA | 0.0993
194 | ATCCGTAA | 0.149
195 | CGCATTAG | -0.101
196 | CGCTTTAC | -0.137
197 | ATGTTCAA | 0.134
198 | ACATCGGA | 0.223
199 | GGGAAGCA | -0.128
200 | GGGTTAAA | -0.0167

Row | Sequence | PBM E-score
201 | GAAGCGTA | -0.0311
202 | GACTGCCC | -0.309
203 | ACCGAGCC | 0.221
204 | ATATAAAG | 0.0639
205 | CCACCACA | -0.093
206 | AAACGCCG | 0.334
207 | ACAAGCGA | -0.015
208 | TCTATAGA | -0.137
209 | AGTATATA | 0.334
210 | GAATCTGC | 0.12
211 | GATAAAAC | 0.305
212 | CGGGGATA | 0.0634
213 | CTCCGGTC | 0.248
214 | GATGGATA | 0.0331
215 | CCTCCGGC | 0.3
216 | ATTCCGTA | 0.322
217 | CGACCACA | -0.136
218 | GGGGAACA | -0.17
219 | ATCTCGGA | 0.31
220 | CGATCCGC | 0.113
